Experimental findings from PMC7819943, “Rice protein-binding microarrays: a tool to detect cis-acting elements near promoter regions in rice” are described below.

Whole data set: some 68,000 sequences, median “fluorescence intensity (a.u.)” near 9,100, cut for the highest 2% near 16,000. The full list was thinned out, with the highest values kept by preference.

For this experiment, the target named is OsWRKY34 (Oryza sativa, UniProt Q0JBA9 1-250). The experiment in a line: protein-binding microarray (RPBM); PBS, 2% BSA, 51.3 ng/ul salmon testes DNA, 50 uM zinc acetate, 200 nM TF, 25 C, 1 h; high values mean tight binding. Particulars: protein: recombinant; tags: N-terminal polyhistidine and DsRed monomer fusion (pET32a); label: CyDye5-dUTP incorporated in the synthesized complementary strand; 3' TTTTT single-stranded linker to array surface; dsDNA, one strand shown. In a few lines: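 The binding signal for each feature is its fluorescence intensity in arbitrary units. An Axon 4000B scanner was used to read a custom Agilent array that had been made double-stranded with Cy5-dUTP primer extension, blocked with 2% BSA, incubated at 25 °C for 1 h with 200 nM protein in PBS, 2% BSA, salmon testes DNA and 50 µM zinc acetate, and washed. The protein was an N-terminal polyhistidine–DsRed transcription factor fusion from E. coli BL21-CodonPlus, purified on Ni–NTA.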
Chain of OsWRKY34 (Q0JBA9 entry or part of it): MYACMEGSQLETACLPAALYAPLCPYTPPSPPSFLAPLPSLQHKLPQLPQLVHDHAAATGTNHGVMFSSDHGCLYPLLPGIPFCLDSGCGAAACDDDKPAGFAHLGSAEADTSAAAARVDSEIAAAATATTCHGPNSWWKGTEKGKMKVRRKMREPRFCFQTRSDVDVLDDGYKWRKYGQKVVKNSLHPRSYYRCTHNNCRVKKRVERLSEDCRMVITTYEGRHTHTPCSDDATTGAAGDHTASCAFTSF
Turning to “TTTCATTTTTTTTTACCACCTCACCTTCTGTGTTTCTTTTCGGAGTCACCTAGTGCAG”, the binding signal was 9040 fluorescence intensity (a.u.).

With “CATTTTATTGTGAACTTTTTCCTTTTAAACTCGATGTTTACGGAGTCACCTAGTGCAG”, the binding signal was 10700 fluorescence intensity (a.u.).

As for “ACTGTCTCGTATTCTATTCCTCATTCCTTCTCTTTTTTTCCGGAGTCACCTAGTGCAG”, the binding signal was 19600 fluorescence intensity (a.u.). For the sequence “CTGGGAGGGAGGGGAGGGAGCGCCGCCTTTGCCACTATCGCGGAGTCACCTAGTGCAG”, the binding signal is 16900 fluorescence intensity (a.u.). Consider “CTCTCTAACTGCAGATTTCCCTCCCCTTTCAACGCGCGCGCGGAGTCACCTAGTGCAG”, for which the binding signal was 8110 fluorescence intensity (a.u.). Under “CGCGCCGCCCGCCGTCCCCATGCCACCGCGCTGCCCGCCGCGGAGTCACCTAGTGCAG” stands 10200 fluorescence intensity (a.u.). Under “AATCTACAAGATATATAACTAGATGTGTGGTGGGTTGAAACGGAGTCACCTAGTGCAG” stands 8280 fluorescence intensity (a.u.); under “TCTCCTCCATCATCGCAGCCAACTCCAACATCCTGAGCTCCGGAGTCACCTAGTGCAG”, 9510 fluorescence intensity (a.u.). Turning to “GTTCTATTGTACTGGTCAGTTCAGTGGACTCGGTTCTGTTCGGAGTCACCTAGTGCAG”, the binding signal is 9260 fluorescence intensity (a.u.). Regarding “AGTGTCTTTGACTTTTTGTTTGTAACGTTTGACCATTCGTCGGAGTCACCTAGTGCAG”, the binding signal is 21900 fluorescence intensity (a.u.). Under “GGTTTCGGTTAACTTTTGTGCACACTCGCCAGTGAGAGTTCGGAGTCACCTAGTGCAG” stands 12300 fluorescence intensity (a.u.); under “TATTTTTAAAAAAGTCAACGGCGTCTTGTGGGATGGAGGGCGGAGTCACCTAGTGCAG”, 21300 fluorescence intensity (a.u.). The result for “CGACGTACCGTAGCCGATTTCTGTTGCTATTATCATGTTCCGGAGTCACCTAGTGCAG” reads 9450 fluorescence intensity (a.u.); that for “AAATTAAATTTAAAAATTTAAATTTTGACTTTTTCTTGACCGGAGTCACCTAGTGCAG”, 8250 fluorescence intensity (a.u.); that for “CGATTTCGACCAATCTAGCCGCTATGTGCACTCCTTTTCCCGGAGTCACCTAGTGCAG”, 12100 fluorescence intensity (a.u.).

Consider “TTCATGGAGTCTACTACTCTACTCCCTCTATTTTCAAATACGGAGTCACCTAGTGCAG”, for which the binding signal is 9010 fluorescence intensity (a.u.).

Take “GTATAGGGGAGAGGGTGGGCGGGTGATCACTGGGTGGGTGCGGAGTCACCTAGTGCAG”: the binding signal was 12200 fluorescence intensity (a.u.).

On to “GTGGAGTGCGGTGGACGGAGCGGCGGGGCGGGGCGGTCAGCGGAGTCACCTAGTGCAG”, for which the binding signal was 16700 fluorescence intensity (a.u.). Under “TTTTGCTTATCATATCATATATTTTCTAAGCTTGATTTTTCGGAGTCACCTAGTGCAG” stands 8050 fluorescence intensity (a.u.); under “GCTCGCCGCGTGCTCTCGTCATCCATCCGACCCACGCCCGCGGAGTCACCTAGTGCAG”, 11000 fluorescence intensity (a.u.); under “ACTATTACTTCTATTTTCTAGTATTTTTTTTTGTTTCTCTCGGAGTCACCTAGTGCAG”, 13500 fluorescence intensity (a.u.). Consider “TTGGGGTTCGTGGGGTCGAGAGGAAGGTGCGTGATCATACCGGAGTCACCTAGTGCAG”, for which the binding signal is 11500 fluorescence intensity (a.u.). The result for “AGTTTGTGTGTGTAGGAAAGTTTTGATGTGATGAAAAAGTCGGAGTCACCTAGTGCAG” reads 8680 fluorescence intensity (a.u.).

With “GACGCCGTTGATTTTTTCTCACATGTTTGACCATTCGTCTCGGAGTCACCTAGTGCAG”, the binding signal was 18000 fluorescence intensity (a.u.). “TGATTTTTGTCCCACGTGGCATTGACGTGGCGCTTATGTGCGGAGTCACCTAGTGCAG”: the binding signal was 8850 fluorescence intensity (a.u.). With “GCTTCGCTTTGCGCTCTCTCTATCTCTCTCTCTTCCAAAACGGAGTCACCTAGTGCAG”, the binding signal is 8490 fluorescence intensity (a.u.). Under “CTTCTCTTACCTCGGTGGGTGCTTAATGTGCTGGTTTGAACGGAGTCACCTAGTGCAG” stands 8740 fluorescence intensity (a.u.).

As for “TTTATTCTCTGTTCCTCTTTTTTTCATATTCGTTTTTCACCGGAGTCACCTAGTGCAG”, the binding signal is 13200 fluorescence intensity (a.u.). Under “GCCATCAAGCTACGCCATTCAGCATTGCAACGACGACGTCCGGAGTCACCTAGTGCAG” stands 64300 fluorescence intensity (a.u.); under “CAATGACCTTTTTTTTTCCTCTCTCTGTTGCTTCCGATATCGGAGTCACCTAGTGCAG”, 8500 fluorescence intensity (a.u.). For “TGTTATATTTGTATTTGTGCTTTGCTTCTTCTAGGCTTTTCGGAGTCACCTAGTGCAG”, the binding signal is 8740 fluorescence intensity (a.u.). “CATCCGGCCATGGTGATGACCGGCGGCGATGATCAGCAGCCGGAGTCACCTAGTGCAG”: the binding signal is 48200 fluorescence intensity (a.u.).

Regarding “GATCCGACTCCTACTTCTAACGTAGATTTTCGGCCTTTATCGGAGTCACCTAGTGCAG”, the binding signal is 8370 fluorescence intensity (a.u.).

As for “CGAGTCGAGCTTTTCTTTCTTTGGTTGGTTGGTTGGTGTTCGGAGTCACCTAGTGCAG”, the binding signal was 19600 fluorescence intensity (a.u.).

For the sequence “CCATTATGGTGTTTCTTAGTTGTTTTTTTTGCCTTTTACTCGGAGTCACCTAGTGCAG”, the binding signal is 8470 fluorescence intensity (a.u.). “TGCCTGGCACCGTCCCCATCGCCGGCCGCCTCCGCCTCCGCGGAGTCACCTAGTGCAG”: the binding signal is 11300 fluorescence intensity (a.u.). Regarding “CGGGGATGGAGGTGGTGGTGAGGCTGGCGACGGCGGGCCGCGGAGTCACCTAGTGCAG”, the binding signal was 12100 fluorescence intensity (a.u.).

“CGGAGGCATGGGGAGGCTGCTGCGGCGCCAATTGTGGCCACGGAGTCACCTAGTGCAG”: the binding signal was 8860 fluorescence intensity (a.u.).

Turning to “ACTTCTTTAGGCGTTGACTTCTCCCTTTTCCTTTACTATTCGGAGTCACCTAGTGCAG”, the binding signal is 14800 fluorescence intensity (a.u.).

For “TCTTAGTATCCTTGGTTGTTGGATTTTTAGTTTGCTTTATCGGAGTCACCTAGTGCAG”, the binding signal was 9350 fluorescence intensity (a.u.).

Consider “CTAGTAGTGCACACAAGCGGCAGCAGGAGGGGAGGGTGGTCGGAGTCACCTAGTGCAG”, for which the binding signal was 9190 fluorescence intensity (a.u.).

With “TTTTTAATAGATGACGCCGTTGACTTTTTCTCACATGTTTCGGAGTCACCTAGTGCAG”, the binding signal is 34300 fluorescence intensity (a.u.).
